VHR inh abs – DUSP3 (human) phosphatase inhibition | recombinant VHR phosphatase, pNPP absorbance | inhibition, % at 13.3 µM | 0.52% of 290,000 active; in the data active means inhibition above about 50%
Target sequence (P51452 whole entry, looked up): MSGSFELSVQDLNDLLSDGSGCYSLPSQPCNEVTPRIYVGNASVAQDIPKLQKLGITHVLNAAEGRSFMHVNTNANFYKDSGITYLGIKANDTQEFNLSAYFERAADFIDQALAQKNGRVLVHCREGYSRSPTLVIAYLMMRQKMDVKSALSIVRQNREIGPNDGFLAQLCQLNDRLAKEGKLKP
PfHsp40 rescue – compounds rescuing yeast from Plasmodium falciparum HSP40 toxicity; growth rescue, % at 12.5 µM; 0.68% of 340,000 active; S. cerevisiae expressing PfHsp40, growth rescue, ATP luminescence; in the data active means growth rescue above about 28%, passing the limit was not always enough; inconclusive means no clear call, values can overlap the other calls;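 further: yeast W303a lacking pdr1 and pdr3 grown in galactose medium; growth measured after three days at 30 °C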
PriA SSB inh – K. pneumoniae PriA-SSBct interaction inhibition | inhibition, % at 33 µM | AlphaScreen SSBct-PriA binding, biotinylated peptide | 0.6% of 430,000 active | AID 1272365; in the data active means inhibition mostly above about 37%, no sharp cut-off; inactive means mostly below about 20%;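 further: plate controls were negative control peptide for no effect and reference peptide for full effect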
Mtb hypoxia rep – reduces hypoxia-regulated biosensor signal in M. tuberculosis | M. tuberculosis hypoxia-regulated fluorescent reporter, fluorescence | AID 1159583 | 0.1% of 300,000 active | fluorescence inhibition, % (test concentration not listed); in the data active means fluorescence inhibition mostly above about 23%, no sharp cut-off; inactive means mostly below about 17%
ugtP null kill – compounds lethal to S. aureus RN4220 ugtP deletion mutant; OD600 growth, 16 h; growth inhibition, % (no concentration beside the values); 0.54% of 330,000 active; AID 1259309; in the data active means growth inhibition above about 68%;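 further: plate controls were untreated wells for no effect and antibiotic for full effect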
RN4220 kill – S. aureus RN4220 growth inhibition; inhibition, % (concentration not given with the values); AID 1259311; 0.33% of 330,000 active; OD600, 16 h; in the data active means inhibition above about 85%;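 further: plate controls were untreated cells for no effect and reference antibiotic for full effect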
* = called active by the depositor; ? = inconclusive; nt = no result shown. Shown are actives, neighbours in structure and some others; about 1.8% of the full set was active somewhere.

SMILES | VHR inh abs | PfHsp40 rescue | PriA SSB inh | Mtb hypoxia rep | ugtP null kill | RN4220 kill
O=C(Cc1ccccc1)N1CCC(c2nnc(C3CC3)s2)CC1 | nt | nt | -5.0 | nt | nt | nt
Cn1c2ccccc2c2cc(/C=N/NC(=O)c3ccc(O)cc3O)ccc21 | 14.9 | 1.4 | nt | nt | nt | nt
COc1ccc(NC(=O)CCCn2nc(-c3ccc(Cl)cc3)ccc2=O)c(OC)c1 | nt | nt | -7.0 | nt | nt | nt
COc1ccc(OC)c(NC(=S)Nc2ncccc2C)c1 | nt | nt | 104.9* | nt | nt | nt
O=c1nccc(NN=Cc2cccc(O)c2)[nH]1 | nt | nt | -11.4 | 2.4 | 5.2 | 7.4
Cn1c(COc2ccc(Cl)cc2)nnc1SCC(=O)NC1CC1 | nt | -0.2 | 1.1 | 34.3* | 3.3 | 4.6
COc1cccc2c1C(=O)c1c(O)c3c(c(O)c1C2=O)C[C@@](O)(C(=O)CO)C[C@@H]3O[C@H]1C[C@H](N)[C@H](O)[C@H](C)O1 | 4.7 | 146.1* | 33.0 | nt | nt | nt
Cc1nc2sc3c(c2c(=O)n1/N=C\c1ccccn1)CCCC3 | nt | nt | -8.0 | nt | nt | nt
N/C(=N\OC(=O)CCCOc1ccc(Cl)cc1Cl)c1ccncc1 | 17.5 | 169.9* | nt | 10.6 | 1.8 | -1.9
O=C(Cc1ccccc1)NC[C@H]1CN(c2cccc(Cl)c2)C(=O)O1 | nt | nt | -9.0 | nt | nt | nt
CCc1nnc(NC(=O)CCC(=O)N2CCN(Cc3ccc(C)cc3C)CC2)s1 | 55.6* | -1.0 | -15.2 | -14.5 | -0.2 | 4.5
Cc1cc(C)n(-c2cc(C(C)(C)C)nc3c(-c4ccccc4)cnn23)n1 | 35.4 | 9.4 | -17.6 | 0.7 | 30.5 | -7.4
Cc1cc([N+](=O)[O-])c2[nH]c(C(=O)N/N=C/c3ccccc3C(=O)O)c(-c3ccccc3)c2c1 | 90.3* | -1.1 | nt | nt | nt | nt
CC(C(=O)N1CCCc2c1c(=O)oc1ccc(O)cc21)N1CCc2ccccc2C1 (stereo unspecified) | 55.6* | -1.2 | -24.1 | nt | -6.8 | 8.0
N#Cc1nccnc1N1CCC(CNS(=O)(=O)Cc2ccccc2Cl)CC1 | nt | nt | -27.0 | nt | nt | nt
CCCNC(=O)Cn1c(=O)n(CC(=O)N2CCCCC2)c(=O)c2sccc21 | 55.5* | 0.4 | -3.8 | 4.4 | 0.7 | 0.9
COC(=O)c1c(NC(=O)C(C)(C)C)csc1C | -0.3 | 37.6* | -13.5 | 16.1 | 1.5 | 2.2
COc1cccc(C2C(C(=O)c3cc4ccccc4o3)=C(O)C(=O)N2c2cc(C)on2)c1 (stereo unspecified) | 10.7 | 1.7 | -7.3 | -9.2 | 61.2 | 30.6
Cc1ccc(-n2[nH]c(C)c(/C=N/Nc3ccc([N+](=O)[O-])cc3[N+](=O)[O-])c2=O)cc1C | 50.5* | -0.8 | nt | nt | nt | nt
CC(=O)N1CCN(c2ccc(NC(=O)c3ccco3)cc2Cl)CC1 | 8.6 | -1.7 | -15.9 | -2.4 | 0.7 | -1.0
COc1ccc(C(=O)NCC#CCN(C(C)C)C(C)C)cc1 | nt | nt | -11.0 | nt | nt | nt
CCCCCC[N+](C)(C)CC/C=C1/c2ccccc2Sc2ccc(Cl)cc21 | 1.2 | 0.0 | 10.6 | nt | 98.6* | 100.2*
CCCn1nc(NC(=O)c2cccs2)c2cc3ccc(C)cc3nc21 | 24.9 | 0.3 | -14.2 | -1.7 | -15.3 | 6.3
NS(=O)(=O)c1cccc(NC(=O)COC(=O)c2ccc(S(=O)(=O)N3CCOCC3)cc2)c1 | nt | -0.2 | 4.2 | 12.3* | 0.4 | 1.7
COc1ccc(N2CCN(c3nc(-c4cccs4)nc4ccccc34)CC2)cc1 | 2.7 | 5.4 | -19.9 | -1.2 | -1.0 | 4.3
SMILES | VHR inh abs | PfHsp40 rescue | PriA SSB inh | Mtb hypoxia rep | ugtP null kill | RN4220 kill
O=c1c(SCc2cccc([N+](=O)[O-])c2)nccn1-c1ccc(F)cc1 | nt | nt | 40.0* | nt | nt | nt
CC(=O)Nc1ccc(S(=O)(=O)NCc2cnn3ccccc23)cc1 | nt | nt | -12.0 | nt | nt | nt
CCSc1nc(C2CC2)cc(-c2cccs2)c1C#N | -20.9 | 2.1 | -13.6 | 5.8 | 93.0* | 7.7
c1ccc(OC2CC3CCC(C2)N3)nc1 (stereo unspecified) | nt | nt | 96.0* | nt | nt | nt
CN(C)S(=O)(=O)Oc1ccc(Cl)c2cccnc12 | nt | nt | -8.0 | nt | nt | nt
C#CCOCCOCCOCCNc1nc(N2CCN(C(=O)CCCCCCCCCCNC(=O)Cn3cc(CCCCCN)nn3)CC2)nc(N2CCN(C(=O)CCCCCCCCCCNC(=O)[C@H]([C@@H](C)CC)n3cc(CCCCN=C(N)N)nn3)CC2)n1 | nt | 29.1* | 32.8 | nt | nt | nt
COc1ccccc1-c1nc(C#N)c(N2CCN(c3ccccc3)CC2)o1 | 8.3 | 3.8 | 50.5* | 12.6 | -24.3 | -5.3
Cc1cc(C)nc(SCc2cc(=O)c(OC(=O)c3ccc(S(=O)(=O)N(C)C)cc3)co2)n1 | 41.8 | 90.3* | -3.9 | -9.0 | 10.9 | 7.8
CCc1ccc(-c2cc3c(SCC(=O)Nc4cc(OC)ccc4OC)nccn3n2)cc1 | nt | nt | 2.0 | nt | nt | nt
Cc1cc(C)n(CC(=O)N2CCN(c3ccc(F)cc3)CC2)c(=O)c1C#N | nt | nt | -5.0 | nt | nt | nt
COc1ccc(NC(=O)CSc2ccc(F)cc2)c([N+](=O)[O-])c1 | nt | nt | 65.0* | nt | nt | nt
Cc1ccc(-c2nn(-c3ccccc3)cc2CNCc2ccccc2)cc1 | -7.7 | 1.0 | -16.0 | 12.7 | 96.9* | 60.8
Cc1oc(-c2ccc(Cl)cc2)nc1CN1CCCC(C(=O)N2CCN(C(=O)c3ccco3)CC2)C1 (stereo unspecified) | 52.3* | -0.1 | -6.6 | nt | 1.8 | 5.5
O=C(CCOc1ccccc1)N1CCN(c2nc3ccc(Cl)cc3s2)CC1 | nt | nt | -16.0 | nt | nt | nt
CC(=NNC(=O)c1ccco1)c1ccc(NC(=O)c2ccccc2)cc1 | nt | nt | -4.3 | 12.5 | 2.1 | 3.3
CCCn1nc(NC(=O)c2cccs2)c2cc3cc(OC)ccc3nc21 | 9.7 | 68.5* | -66.7 | -6.6 | -10.2 | -1.2
O=C(O)c1ccccc1NS(=O)(=O)c1ccc(NN=Cc2cccc(Cl)c2)c([N+](=O)[O-])c1 | nt | 3.1 | 30.9 | 7.8 | 89.5* | -11.5
O=C(Oc1c(Cl)cc(Cl)c2cccnc12)c1cccc([N+](=O)[O-])c1 | 25.3 | -0.1 | 29.8 | -3.2 | 97.1* | 97.3*
COc1ccc(-c2sc3ccc(OC)cc3c2C#CCCO)cc1 | 16.6 | 46.2* | -25.7 | nt | nt | nt
CCNC(=S)Nc1ccc(C)c(S(=O)(=O)Nc2ccccc2OC)c1 | -10.3 | 105.9* | 0.6 | 11.2 | 5.7 | 0.7
COC(/C(=N/O)c1ccc(Cl)cc1)c1ccccc1 (stereo unspecified) | 3.0 | 121.7* | nt | nt | nt | nt
Cc1c(C(=O)O)c(=O)n(-c2ccccc2)n1C | nt | nt | -12.0 | nt | nt | nt
CCn1cc(C(=O)O)c(=O)c2cc(F)c(N3CCN(C(=S)Nc4ccc(OC)cc4)CC3)cc21 | 4.4 | 0.1 | 0.0 | 13.1 | 79.0 | 80.4
CC(C)(C)C(=O)/C(=C/c1ccc(Cl)cc1)n1cncn1 | -11.0 | 0.8 | -1.5 | 22.6 | 7.6 | 4.8
CC(=CC(=O)OCCCCCCCCC(=O)O)CC1OCC(CC2OC2C(C)C(C)O)C(O)C1O (stereo unspecified) | nt | nt | nt | 7.5 | 100.2* | 100.2*

Screening results deposited in PubChem BioAssay by several laboratories.
